PubChem BioAssay AID1159580 (chemical genetic matrix, 2015)
“And” between values parts separate entries of the source, which are not always exact repeats. Equal entries are not always repeated. About 2,000 (36%) of roughly 5,500 compounds were called active. About 18% were inconclusive and are not listed. Rule as the data show it: active = normalized growth mostly below about 0.91 (no sharp cut-off); inconclusive = no clear call, values can overlap the other calls; inactive = mostly above about 0.92. The list shows a part of the results.

Assay: chemical genetic growth profiling, strain panel (AID 1159580);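 also: tested at 20 µM; growth read once vehicle control cultures reached saturation at 30 °C; 1 = growth at the plate median or of vehicle wells; lower values mean less growth of the strain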
Conditions: S. cerevisiae deletion strains, growth OD

Measured: normalized growth

CO[C@H]1C[C@H](O[C@H]2[C@H](C)[C@@H](OC3O[C@H](C)C[C@H](N(C)C)[C@H]3OC(C)=O)[C@@H](C)C[C@]3(CO3)C(=O)[C@H](C)[C@@H](OC(C)=O)[C@@H](C)[C@@H](C)OC(=O)[C@@H]2C)O[C@@H](C)[C@@H]1OC(C)=O (some centres undefined)
inactive: locus YAL021C, strain ccr4, hits give low values 0.998 | locus YAL026C, strain drs2, hits give low values 1.01 | locus YAL030W, strain snc1, hits give low values 0.989 | locus YBL061C, strain skt5, hits give low values 1 | locus YBR009C, strain hhf1, hits give low values 0.997 | locus YBR021W, strain FUR4, hits give low values 0.996 | locus YBR023C, strain chs3, hits give low values 0.996 | locus YBR171W, strain sec66, hits give low values 1.01 | locus YBR229C, strain ROT2, hits give low values 1.01 | locus YBR231C, strain swc5, hits give low values 0.996 | locus YBR279W, strain paf1, hits give low values 1 | locus YCL011C, strain gbp2, hits give low values 1.01 | locus YCL016C, strain dcc1, hits give low values 1 | locus YCL029C, strain bik1, hits give low values 0.997 | locus YCL061C, strain MRC1, hits give low values 0.992 | locus YCL069W, strain vba3, hits give low values 0.994 | locus YCR088W, strain abp1, hits give low values 0.994 | locus YDL005C, strain med2, hits give low values 0.985 | locus YDL035C, strain GPR1, hits give low values 1.01 | locus YDL040C, strain nat1, hits give low values 0.998 | locus YDL074C, strain BRE1, hits give low values 1 | locus YDL101C, strain DUN1, hits give low values 1.01 | locus YDL134C, strain PPH21, hits give low values 1 | locus YDL185W, strain tfp1, hits give low values 0.981 | locus YDL192W, strain arf1, hits give low values 0.989 | locus YDR001C, strain nth1, hits give low values 0.992 | locus YDR069C, strain doa4, hits give low values 0.998 | locus YDR101C, strain arx1, hits give low values 1.01 | locus YDR137W, strain rgp1, hits give low values 1 | locus YDR159W, strain sac3, hits give low values 0.997 | locus YDR162C, strain NBP2, hits give low values 1 | locus YDR195W, strain ref2 1 | locus YDR297W, strain sur2, hits give low values 0.991 | locus YDR318W, strain mcm21, hits give low values 0.993 | locus YDR334W, strain swr1, hits give low values 1 | locus YDR335W, strain msn5, hits give low values 0.998 | locus YDR388W, hits give low values 0.979 | locus YDR392W, strain spt3, hits give low values 0.996 | locus YDR502C, strain sam2, hits give low values 0.977 | locus YEL003W, strain gim4, hits give low values 1 | locus YEL037C, strain rad23, hits give low values 0.998 | locus YEL061C, strain CIN8 (second series), hits give low values 1 | locus YEL061C, strain CIN8, hits give low values 1.01 | locus YER015W, strain faa2, hits give low values 0.998 | locus YER016W, strain bim1, hits give low values 0.997 | locus YER110C, hits give low values 0.988 | locus YER111C, strain swi4, hits give low values 1.01 | locus YER155C, strain BEM2 (second series), hits give low values 0.994 | locus YER155C, strain BEM2, hits give low values 1.01 | locus YER167W, strain BCK2, hits give low values 1 | locus YFR010W, strain ubp6, hits give low values 1.01 | locus YGL078C, strain dbp3, hits give low values 0.984 | locus YGL086W, strain mad1, hits give low values 1 | locus YGL167C, strain pmr1, hits give low values 0.996 | locus YGL173C, strain kem1, hits give low values 1.01 | locus YGL227W, strain vid30, hits give low values 1.02 | locus YGL240W, strain doc1, hits give low values 1.01 | locus YGL248W, strain PDE1, hits give low values 1.01 | locus YGL253W, strain hxk2, hits give low values 0.991 | locus YGR078C, strain PAC10, hits give low values 1.01 | locus YGR135W, strain pre9, hits give low values 0.986 | locus YGR252W, strain gcn5, hits give low values 0.933 | locus YHR013C, strain ard1, hits give low values 0.986 | locus YHR027C, strain rpn1, hits give low values 0.995 | locus YHR030C, strain SLT2, hits give low values 1.01 and 0.973 | locus YHR079C, strain IRE1 (second series), hits give low values 0.992 | locus YHR079C, strain IRE1, hits give low values 0.987 | locus YHR094C, strain hxt1, hits give low values 0.988 | locus YHR129C, strain ARP1, hits give low values 1.01 | locus YHR142W, strain chs7, hits give low values 1.01 | locus YHR200W, strain rpn10, hits give low values 0.992 | locus YIL066C, strain RNR3, hits give low values 1.01 | locus YIL073C, strain SPO22, hits give low values 1 | locus YIL125W, strain kgd1, hits give low values 0.988 | locus YIR030C, strain dcg1, hits give low values 1 | locus YJL092W, strain hpr5, hits give low values 1 | locus YJL095W, strain BCK1 (second series), hits give low values 0.99 | locus YJL095W, strain BCK1, hits give low values 1.01 and 0.973 | locus YJL115W, strain asf1, hits give low values 1.02 | locus YJL129C, strain trk1, hits give low values 0.979 | locus YJL134W, strain LCB3, hits give low values 1 | locus YJL154C, strain vps35, hits give low values 0.987 | locus YJL164C, strain tpk1, hits give low values 1 | locus YJL166W, strain qcr8, hits give low values 1 | locus YJL168C, strain set2, hits give low values 0.994 | locus YJL187C, strain SWE1 (second series), hits give low values 1.01 | locus YJL187C, strain SWE1, hits give low values 1 | locus YJR043C, strain POL32, hits give low values 0.986 | locus YJR066W, strain TOR1, hits give low values 0.955
